Shown are actives, neighbours in structure and some others; about 3.7% of the full set was active somewhere.
RE007 growth inh: less growth of the S. pombe RE007 Vpr strain. S. pombe RE007 Vpr strain, BacTiter-Glo ATP luminescence, 24 h. Potency, µM (top dose mostly 92.2 µM), most hits filed as inhibitors. 0.21% of 360,000 active; active means well fitted falling curve with a large enough effect; inconclusive means small, poorly fitted or top-dose-only effect; inactive means no such curve, though single readings can be large or run the other way; further: nearly all actives have a fitted effect of over 50% in size
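Fission yeast strain RE007, carrying one chromosomally integrated HIV-1 vpr copy, was seeded at OD 0.01 in PMG+AL medium with 23 nL pinned compound. After 24 h at 30 °C and 99% humidity, viability was read by BacTiter-Glo luminescence.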
Sm TGR inh: inhibitors of Schistosoma mansoni thioredoxin glutathione reductase; Q962Y6; purified TGR, DTNB reduction, TNB absorbance 405 nm; Potency, µM (series often up to 114 µM), usual class: inhibitors; 3% of 360,000 active; further: nearly all actives have a fitted effect of over 60% in size
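TGR 20 nM + NADPH 100 uM (dispensed conc.), cpd preinc 15 min RT; start with NADPH (500 uM addition) then DTNB (15 mM addition). Kinetic TNB absorbance, 405 nm filter. Four-parameter Hill fit across titration.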
Tb PYK inh: inhibitors of Trypanosoma brucei pyruvate kinase; 0.12% of 410,000 active; AID 624173; Q57TT1; TbPYK enzyme, Kinase-Glo Plus ATP luminescence, 45 min; Potency, µM (series often up to 76.8 µM), hits mostly inhibitors; further: nearly all actives have a fitted effect of over 50% in size
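Readout: single end-point luminescence (Kinase-Glo Plus, 10 min). Reaction conditions were TbPYK/substrate plus 130 uM ADP, 45 min at RT, pH 7.2 TEA buffer. No-enzyme wells served as controls, and data were normalized before concentration-response fitting.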
FMDV inh: antivirals against foot and mouth disease virus | FMDV antiviral cell-based qHTS | Potency, µM (doses to about 57.9 µM), usual class: inhibitors | 1.2% of 410,000 active; calls by dose curve; tested in HEK293T cells; further: read-out not given here; nearly all actives have a fitted effect of over 45% in size
Large screens that a line does not name were inactive. Unless noted, the call rests on the fitted dose curve; in most records, active means well fitted curve in the direction sought with a large enough effect; inconclusive means small, poorly fitted or top-dose-only effect, or another doubt; inactive means no such curve, though single readings can be large; an effect the other way counts as inactive or inconclusive.

COC(=O)/C(C(C)=O)=C(\C=C\N(C)C)N(C)C	none (no result: FMDV inh)
N#Cc1cccc2c1-c1ccccc1/C2=N/NC(N)=S	FMDV inh 35.5µM
O=C(O)c1ccccc1NS(=O)(=O)c1cccc2cccnc12	none
COc1ccccc1-c1ccnc(-n2ncc(C(=O)NCC3(N4CCOCC4)CCCC3)c2C)n1	none (no result: RE007 growth inh, Sm TGR inh, Tb PYK inh)
Cc1cc(C(=O)CCl)c(C)n1Cc1ccco1	Sm TGR inh 3.98µM, FMDV inh 28.2µM
CCn1c(CCNC(=O)c2ccc(Cl)c(Cl)c2)nnc1SCCOc1ccc(OC)cc1	FMDV inh 40µM
O=C(O)c1cccc(NC(=O)c2cc3cc(Br)cc(Br)c3oc2=O)c1	none (no result: RE007 growth inh)
COc1ccc(NC(=O)c2noc3c2CCC3)cc1	RE007 growth inh 40µM
CCOc1ccc(/C=C2/C(=O)N(c3ccc(OC)cc3)C(=S)N2CC(=O)OC)cc1OCC	none
C(=C\c1ccccc1)/C=N/Nc1ccc2nncn2n1	none
CC(C)CN1CCN(Cc2cn(C)c3ccccc23)CC1CCO (centres undefined)	Sm TGR inh 89µM
COc1cccc(CNC(=O)CCc2nnc3n(CC(C)C)c(=O)c4ccccc4n23)c1	none (no result: RE007 growth inh)
COc1ccc(/C=C2\SC(=Nc3ccccc3)NC2=O)cc1	none (no result: RE007 growth inh, Tb PYK inh, FMDV inh)
COc1ccccc1CN=c1c([N+](=O)[O-])nn(-c2ccc3c(c2)OCCO3)n1O	Sm TGR inh 40µM
COc1cc(NC(=O)c2ccco2)c(C(=O)O)cc1OC	Sm TGR inh 40µM
Cc1ccc(C2=NN(C(=O)CCl)C(c3ccco3)C2)o1 (centres undefined)	Sm TGR inh 7.08µM, FMDV inh inconclusive
CC[n+]1ccccc1/C=C/c1ccc(N(C)C)cc1	FMDV inh inconclusive
CCn1c(CNC(=O)c2ccco2)nnc1SCC(=O)c1ccc(F)cc1	none
Cc1nc(-c2ccccc2)sc1-c1ccc(SCC(=O)NCc2ccc(F)cc2)nn1	none (no result: RE007 growth inh)
COc1ccc(S(=O)(=O)N2CCN(C3CCN(Cc4ccccc4)CC3)CC2)cc1	Sm TGR inh 50.1µM
Cc1oc(-c2ccc(Cl)cc2)nc1CN1CCCC(C(=O)N2CCN(C(=O)c3ccco3)CC2)C1 (centres undefined)	Sm TGR inh inconclusive, FMDV inh 14.1µM
Cc1ccc(N2C(=O)[C@@H]3[C@H](C2=O)[C@H]2C=CC=NN2[C@@H]3C(=O)Nc2ccc(Cl)cc2)cc1	none
CCc1c2c(nc3ccc(OC(=O)N4CCC(N5CCCCC5)CC4)cc13)-c1cc3c(c(=O)n1C2)COC(=O)C3(O)CC (centres undefined)	none (no result: RE007 growth inh, Sm TGR inh, Tb PYK inh)
Cc1ccc2[nH]c(C(=O)NCc3nc(-c4cccc(NC(=O)c5cc(C)oc5C)c4)oc3C)cc2c1	none (no result: RE007 growth inh, Sm TGR inh, Tb PYK inh)
CC(Cl)=CCn1c(NCCc2ccccc2)nc2c1c(=O)n(C)c(=O)n2C	FMDV inh 12.6µM (no result: Sm TGR inh)
Cc1nc2nc(SCC(=O)NCc3ccccc3)nn2c(C)c1Cc1ccccc1Cl	none (no result: RE007 growth inh)
O=S(=O)(c1ccccc1F)N(Cc1ccco1)Cc1nnc(-c2ccccc2Br)o1	Sm TGR inh 15.8µM
O=C(c1ccccc1)c1cc(F)c(N2CCOCC2)cc1Cl	RE007 growth inh 39.8µM
CN(C)CCCN(C(=O)CCc1ccccc1)c1nc2c(F)cccc2s1	none
Cc1ccc(NC(=O)C2CCN(c3nc4ccccc4nc3C(F)(F)F)CC2)cc1C	none (no result: RE007 growth inh)
COc1ccc(-n2nc(C(=O)N3CCCC(C)C3)c3c4ccccc4n(C)c3c2=O)cc1 (centres undefined)	none (no result: RE007 growth inh)
COc1cccc(CN2C(=O)NC(C)(C3CCN(Cc4ccc(C)o4)CC3)C2=O)c1OC (centres undefined)	none (no result: RE007 growth inh, Sm TGR inh, Tb PYK inh)
CCOC(=O)c1cccc(NC(=O)C2CCN(S(=O)(=O)c3cccs3)CC2)c1	FMDV inh 25.1µM
Oc1ccc(N2CCN(C(c3ccncc3)c3nnnn3C3CCCC3)CC2)cc1 (centres undefined)	none (no result: FMDV inh)
COc1ccc(CN2CCN(CCCc3ccccc3)C(CCO)C2)c(OC)c1 (centres undefined)	none
CCOc1ccc(N/C=C/C(=O)c2ccccc2)c([N+](=O)[O-])c1	Tb PYK inh 25µM
O=[N+]([O-])c1ccc(S(=O)(=O)Nc2nnc(C(F)(F)F)s2)cc1	Sm TGR inh 14.1µM
CCN1CCOC(=O)C1CC(=O)Nc1cc(Cl)ccc1C (centres undefined)	Sm TGR inh 7.9µM (no result: RE007 growth inh)
Cc1ccc(S(=O)(=O)N(C)C)cc1NC(=O)C(C)N(C)Cc1sccc1C (centres undefined)	FMDV inh 16µM
Cc1cc(C)n2nc3nc(N4CCCCC4)nc(-c4ccco4)c3c2n1	Sm TGR inh 1.4µM, Tb PYK inh inconclusive
CCOC(=O)C1(CC2CCCCO2)CCN(Cc2ccccc2-c2ccco2)CC1 (centres undefined)	Sm TGR inh 39.8µM
O=C1NC(=S)N/C1=C/c1cccc2ccccc12	none
Cc1ccc2[nH]c3c(c2c1)CCCC3NC(=O)CCl (centres undefined)	Sm TGR inh 45µM
CC1=C(C(=O)Nc2cccnc2)C(c2cccc(Br)c2)n2nc(SCc3ccccc3)nc2N1 (centres undefined)	none (no result: RE007 growth inh)
CCCC1OC2CC3C4CCC5=CC(=O)C=CC5(C)C4C(O)CC3(C)C2(C(=O)O)O1 (centres undefined)	Sm TGR inh 89µM
Cc1ccc(-n2c(=O)c3c(c4cc(C)ccc4n3C)n(CC(=O)NCCC3=CCCCC3)c2=O)cc1	none (no result: RE007 growth inh)
CCOC(=O)COc1ccc(/C=C2\C(=O)NC(=S)N(c3ccc(OC)cc3)C2=O)cc1OC	Sm TGR inh 14.1µM, Tb PYK inh inconclusive
Nc1nc(N2CCN(C(=O)c3ccco3)CC2)nc2ccc(Br)cc12	Sm TGR inh 44.7µM
CN1CC(=O)N(CC(=O)Nc2ccc(OC(F)(F)F)cc2)c2ccccc2C1=O	none (no result: RE007 growth inh)
CCOc1ccc(N/C(=C(/C(Cl)=C(Cl)Cl)[N+](=O)[O-])n2cncn2)cc1	Sm TGR inh 11µM (no result: RE007 growth inh, Tb PYK inh, FMDV inh)
Cc1ccc(CNC(=O)C(=O)NCC(c2cccnc2)N2CCN(c3ccccc3F)CC2)cc1 (centres undefined)	none (no result: RE007 growth inh)
O=C(O)c1cc(-c2ccc(/C=C3\NC(=O)N(c4ccc(Cl)cc4)C3=O)o2)ccc1Cl	Sm TGR inh inconclusive
Cc1c(Cl)ccc2c1NC(=O)C21NC(CCC(N)=O)[C@H]2C(=O)N(c3ccc(Cl)cc3)C(=O)[C@H]21 (some centres undefined)	Sm TGR inh 35.5µM, FMDV inh inconclusive
CCOC(=O)c1ccc(NC(=O)c2ccc(C)c(S(=O)(=O)N3CCOCC3)c2)cc1	FMDV inh 14µM
O=C1/C(=C/c2cccnc2)CCC/C1=C\c1cccnc1	RE007 growth inh inconclusive, Sm TGR inh 39.8µM, FMDV inh inconclusive
CCN(Cc1ccncc1)Cc1c(O)ccc2ccccc12	Sm TGR inh 0.71µM
CN(Cc1cnccn1)C(=O)CC1C(=O)NCCN1Cc1c(F)cccc1Cl (centres undefined)	Sm TGR inh 32µM
O=C(Cn1c(=O)nc(-c2ccccc2)c2cc(Cl)ccc21)N1CCN(c2ccccc2F)CC1	none (no result: RE007 growth inh)
CC(=O)Nc1ncc2c(n1)CC(c1ccco1)CC2=O (centres undefined)	none
CC1=C/C(=N\OS(=O)(=O)c2ccccc2)C(C)=CC1=O	RE007 growth inh 35.5µM, Sm TGR inh 44.7µM, FMDV inh 4.47µM
Cc1cc(Nc2c(C)n(C)n(-c3ccccc3)c2=O)n2c(nc3ccccc32)c1C#N	Sm TGR inh 22.4µM
Cc1ccc(S(=O)(=O)N(C)C)cc1NC(=O)C(C)NC(C)c1cccs1 (centres undefined)	none
CC(C)Cn1c(=O)c2ccccc2n2c(CCC(=O)Nc3ccc(F)c(F)c3)nnc12	none (no result: RE007 growth inh)
CCOc1ccc(N(C)C(=O)C2CCN(S(=O)(=O)c3c(C)noc3/C=C/c3ccc(C)cc3)CC2)cc1	none (no result: RE007 growth inh)
CCN(CC)CCN(C(=O)c1cccc(N2C(=O)CCC2=O)c1)c1nc2cc3c(cc2s1)OCO3	none
COc1ccccc1NC(=S)NC(=O)CC(C)C	Sm TGR inh 28µM
CCc1ccc(CN(Cc2ccco2)C(=O)COc2ccccc2Cl)cc1	none (no result: RE007 growth inh)

Screening results as filed in PubChem.
